According to PubChem BioAssay AID1159580 (chemical genetic matrix, 2015):
Out of some 5,500 compounds screened, about 2,000 (36%) were called active. Another 18% or so got no clear call; they are omitted. No stated cut-off is given here; in the data, active means normalized growth mostly below about 0.91 (no sharp cut-off); inconclusive means no clear call, values can overlap the other calls; inactive means mostly above about 0.92. Some of the results follow.

Test: chemical genetic growth profiling, strain panel (AID 1159580);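 further: tested at 20 µM; growth read once vehicle control cultures reached saturation at 30 °C; 1 = growth at the plate median or of vehicle wells; lower values mean less growth of the strain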
Settings: growth OD

Measured: normalized growth

CCCCCCCCCCCCCCCCCCOCC(O)CO (stereo not drawn)
inactive: S. cerevisiae deletion strains, locus YJR043C, strain POL32, active compounds read low 1.01 | S. cerevisiae deletion strains, locus YJR066W, strain TOR1, active compounds read low 0.965 | S. cerevisiae deletion strains, locus YKL009W, strain mrt4, active compounds read low 1.04 | S. cerevisiae deletion strains, locus YKL068W, active compounds read low 1.01 | S. cerevisiae deletion strains, locus YKL085W, strain MDH1 (second series), active compounds read low 0.986 | S. cerevisiae deletion strains, locus YKL085W, strain MDH1, active compounds read low 0.986 | S. cerevisiae deletion strains, locus YKL160W, strain elf1, active compounds read low 1.01 | S. cerevisiae deletion strains, locus YKR001C, strain vps1, active compounds read low 1.04 | S. cerevisiae deletion strains, locus YKR026C, strain gcn3, active compounds read low 1 | S. cerevisiae deletion strains, locus YKR091W, strain srl3, active compounds read low 0.995 | S. cerevisiae deletion strains, locus YLL001W, strain dnm1, active compounds read low 0.997 | S. cerevisiae deletion strains, locus YLL026W, active compounds read low 0.983 | S. cerevisiae deletion strains, locus YLL041C, strain sdh2, active compounds read low 0.997 | S. cerevisiae deletion strains, locus YLR027C, strain aat2, active compounds read low 0.998 | S. cerevisiae deletion strains, locus YLR039C, strain RIC1, active compounds read low 1.04 | S. cerevisiae deletion strains, locus YLR058C, strain SHM2, active compounds read low 0.999 | S. cerevisiae deletion strains, locus YLR102C, strain apc9, active compounds read low 1.01 | S. cerevisiae deletion strains, locus YLR113W, strain HOG1, active compounds read low 0.995 | S. cerevisiae deletion strains, locus YLR221C, strain rsa3, active compounds read low 1 | S. cerevisiae deletion strains, locus YLR258W, strain gsy2, active compounds read low 0.975 | S. cerevisiae deletion strains, locus YLR262C, strain YPT6 (second series), active compounds read low 1 | S. cerevisiae deletion strains, locus YLR262C, strain YPT6, active compounds read low 1.01 | S. cerevisiae deletion strains, locus YLR268W, strain sec22, active compounds read low 1.05 | S. cerevisiae deletion strains, locus YLR320W, strain mms22, active compounds read low 0.979 | S. cerevisiae deletion strains, locus YLR330W, strain CHS5, active compounds read low 1.02 | S. cerevisiae deletion strains, locus YLR342W, strain FKS1 (second series), active compounds read low 1.04 | S. cerevisiae deletion strains, locus YLR342W, strain FKS1, active compounds read low 0.987 | S. cerevisiae deletion strains, locus YLR357W, strain rsc2, active compounds read low 0.932 | S. cerevisiae deletion strains, locus YLR370C, strain arc18, active compounds read low 0.998 | S. cerevisiae deletion strains, locus YLR371W, strain rom2, active compounds read low 1.02 | S. cerevisiae deletion strains, locus YLR384C, strain iki3, active compounds read low 0.986 | S. cerevisiae deletion strains, locus YLR418C, strain cdc73, active compounds read low 0.976 | S. cerevisiae deletion strains, locus YML016C, strain PPZ1, active compounds read low 1.01 | S. cerevisiae deletion strains, locus YML032C, strain rad52, active compounds read low 0.983 | S. cerevisiae deletion strains, locus YML120C, strain ndi1, active compounds read low 1.01 | S. cerevisiae deletion strains, locus YML124C, strain tub3, active compounds read low 1 | S. cerevisiae deletion strains, locus YMR058W, strain fet3, active compounds read low 0.999 | S. cerevisiae deletion strains, locus YMR078C, strain ctf18, active compounds read low 1 | S. cerevisiae deletion strains, locus YMR125W, strain sto1, active compounds read low 0.955 | S. cerevisiae deletion strains, locus YMR129W, active compounds read low 0.989 | S. cerevisiae deletion strains, locus YMR205C, strain PFK2, active compounds read low 0.96 | S. cerevisiae deletion strains, locus YMR223W, strain ubp8, active compounds read low 1.01 | S. cerevisiae deletion strains, locus YMR231W, strain pep5, active compounds read low 0.993 | S. cerevisiae deletion strains, locus YMR263W, strain SAP30, active compounds read low 1 | S. cerevisiae deletion strains, locus YMR307W, strain GAS1, active compounds read low 1.01 | S. cerevisiae deletion strains, locus YNL067W, strain RPL9B, active compounds read low 1.01 | S. cerevisiae deletion strains, locus YNL071W, strain lat1, active compounds read low 1 | S. cerevisiae deletion strains, locus YNL128W, strain TEP1, active compounds read low 1.02 | S. cerevisiae deletion strains, locus YNL183C, strain NPR1, active compounds read low 0.974 | S. cerevisiae deletion strains, locus YNL209W, strain ssb2, active compounds read low 0.999 | S. cerevisiae deletion strains, locus YNL233W, strain BNI4, active compounds read low 1.01 | S. cerevisiae deletion strains, locus YNL248C, strain rpa49, active compounds read low 1.01 | S. cerevisiae deletion strains, locus YNL250W, strain rad50, active compounds read low 1 | S. cerevisiae deletion strains, locus YNL271C, strain bni1, active compounds read low 1 | S. cerevisiae deletion strains, locus YNL298W, strain CLA4, active compounds read low 1 | S. cerevisiae deletion strains, locus YNL307C, strain MCK1, active compounds read low 1.01 | S. cerevisiae deletion strains, locus YNL322C, strain KRE1 (second series), active compounds read low 0.998 | S. cerevisiae deletion strains, locus YNR049C, strain mso1, active compounds read low 0.995 | S. cerevisiae deletion strains, locus YNR052C, strain pop2, active compounds read low 0.999 | S. cerevisiae deletion strains, locus YOL012C, strain htz1 0.72 | S. cerevisiae deletion strains, locus YOL147C, strain pex11, active compounds read low 1 | S. cerevisiae deletion strains, locus YOR001W, strain rrp6, active compounds read low 0.996 | S. cerevisiae deletion strains, locus YOR061W, strain CKA2, active compounds read low 1 | S. cerevisiae deletion strains, locus YOR069W, strain VPS5, active compounds read low 1.01 | S. cerevisiae deletion strains, locus YOR070C, strain gyp1, active compounds read low 0.997 | S. cerevisiae deletion strains, locus YOR080W, strain dia2, active compounds read low 0.977 | S. cerevisiae deletion strains, locus YOR083W, strain WHI5, active compounds read low 1.02 | S. cerevisiae deletion strains, locus YOR106W, strain vam3, active compounds read low 1.01 | S. cerevisiae deletion strains, locus YOR136W, strain idh2, active compounds read low 1.02 | S. cerevisiae deletion strains, locus YOR144C, strain elg1, active compounds read low 1.01 | S. cerevisiae deletion strains, locus YOR184W, strain ser1, active compounds read low 0.995 | S. cerevisiae deletion strains, locus YOR231W, strain MKK1, active compounds read low 1 | S. cerevisiae deletion strains, locus YOR265W, strain rbl2, active compounds read low 0.987 | S. cerevisiae deletion strains, locus YOR270C, strain vph1, active compounds read low 1.03 | S. cerevisiae deletion strains, locus YOR290C, strain snf2, active compounds read low 0.973 | S. cerevisiae deletion strains, locus YOR316C, strain cot1, active compounds read low 0.997 | S. cerevisiae deletion strains, locus YPL051W, strain arl3, active compounds read low 1.01 | S. cerevisiae deletion strains, locus YPL078C, strain atp4, active compounds read low 1.01 | S. cerevisiae deletion strains, locus YPL106C, strain sse1, active compounds read low 0.953 | S. cerevisiae deletion strains, locus YPL240C, strain hsp82, active compounds read low 0.985 | S. cerevisiae deletion strains, locus YPL241C, strain CIN2, active compounds read low 0.998 | S. cerevisiae deletion strains, locus YPL256C, strain CLN2, active compounds read low 0.983 | S. cerevisiae deletion strains, locus YPR119W, strain clb2, active compounds read low 1 | S. cerevisiae deletion strains, locus YPR141C, strain kar3, active compounds read low 1 | S. cerevisiae deletion strains, locus YPR163C, strain tif3, active compounds read low 1.02 | S. cerevisiae deletion strains, locus YPR167C, strain met16, active compounds read low 1.02 | S. cerevisiae deletion strains, strain wtn01, active compounds read low 1.04 | S. cerevisiae strains, strain wild type, active compounds read low 0.995
